Reference: the supplement of paper PMC11150407
Hit rate of the full screen: of about 3,000 compounds, about 45 (2%) showed an effect of 50% or more. This is one part of a sample in which strong results are shown more often than they occur.

system: MOLM1 and UCSD/AML1 (averaged); assay: cell viability relative to DMSO control (POC); higher = less growth inhibition; conditions: 1 µM; 72 h
Experimental: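 Primary viability screen in the 3q26 EVI1-high AML cell lines MOLM1 and UCSD/AML1, compounds at 1 uM for 72 h. ATP CellTiter-Glo read-out given as percent viable over DMSO control (POC), averaged over duplicates. This mapping covers the TimTec NDL-3000 natural derivative library, whose compounds are identified by TimTec catalogue codes (ST...).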

Structure (SMILES) | cell viability
CN1C(=O)C(=Cc2ccc3c(c2)OCO3)C(=O)N(C)C1=O | 111%
CCOC(=O)C1=C(N)Oc2c(c(=O)oc3ccccc23)C1c1ccc(Cl)cc1Cl (stereo not given) | 104%
CCOC(=O)C1=C(N)Oc2c(c(=O)oc3ccccc23)C1c1ccc(Cl)c(Cl)c1 (stereo not given) | 37.7%
OCC1N2CCC(CC2)C1(O)O (stereo not given) | 32.3%
Cc1ccc(C(c2c(O)c3ccccc3oc2=O)c2c(O)c3ccccc3oc2=O)cc1 | 102%
CCOC(=O)C1=C(N)Oc2c(c(=O)oc3ccccc23)C1c1ccc(Br)cc1 (stereo not given) | 93%
CCOC(=O)C1=C(N)Oc2c(c(=O)oc3ccccc23)C1c1cccc(Br)c1 (stereo not given) | 103%
CC(=O)OC1CCC2(C)C3CCC4(C)C(CC[C@]4(OC(C)=O)C(C)OC(C)=O)C3CC[C@H]2C1 (stereo not given in full) | 109%
COCCOC(=O)c1c(C)n(Cc2ccccc2Cl)c2ccc(O)cc12 | 106%
O.O.OCC1CCCN2CCCCC12.[Cl][Cu][Cl] (stereo not given) | 110%
